Results as given in the supplement of paper PMC7411054.
Where a name gives a salt, the structure may show the parent alone.

Legend:
Conditions in all cases: treatment time: 24 h
[1] = system: A549-ACTB-RAB5A; assay: lowest phenotypically active concentration; higher = less potent
Method in brief: (§1)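 Phenotypic activity depended on meeting both a deviation and a reproducibility criterion. The fifteen gene-edited A549, HepG2 and WPMY1 reporter lines were treated at 0.3, 1, 3 or 9 µM for 24 h, four wells each, then imaged live with features normalised to solvent control wells. Deviation required ≥3 of 4 wells past the 95th percentile of control Euclidean distances, and reproducibility a median replicate Pearson correlation above the 95th percentile of non-replicates.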

[2] = system: A549-GM130-SQSTM1; assay: as above
Method in brief: as §1

[3] = system: WPMY1-CANX-COX4; assay: as above
Method in brief: as §1

[4] = system: A549-ACTB-RAB5A; assay: phenotypically active (imaging signature differs from DMSO and reproducible) at any of 0.3-9 uM (binary (1 = active, 0 = inactive)); higher = active
Method in brief: as §1

[5] = system: A549-CANX-COX4; assay: as above
Method in brief: as §1

[6] = system: A549-GM130-SQSTM1; assay: as above
Method in brief: as §1

[7] = system: A549-TP53BP1-CLTA; assay: as above
Method in brief: as §1

[8] = system: A549-TUBA1B-RELA; assay: as above
Method in brief: as §1

[9] = system: HepG2-ACTB-RAB5A; assay: as above
Method in brief: as §1

[10] = system: HepG2-CANX-COX4; assay: as above
Method in brief: as §1

[11] = system: HepG2-GM130-SQSTM1; assay: as above
Method in brief: as §1

[12] = system: HepG2-TP53BP1-CLTA; assay: as above
Method in brief: as §1

[13] = system: HepG2-TUBA1B-RELA; assay: as above
Method in brief: as §1

[14] = system: WPMY1-ACTB-RAB5A; assay: as above
Method in brief: as §1

[15] = system: WPMY1-CANX-COX4; assay: as above
Method in brief: as §1

[16] = system: WPMY1-GM130-SQSTM1; assay: as above
Method in brief: as §1

[17] = system: WPMY1-TP53BP1-CLTA; assay: as above
Method in brief: as §1

[18] = system: WPMY1-TUBA1B-RELA; assay: as above
Method in brief: as §1

[19] = system: WPMY1-GM130-SQSTM1; assay: lowest phenotypically active concentration; higher = less potent
Method in brief: as §1

[20] = system: HepG2-ACTB-RAB5A; assay: as above
Method in brief: as §1

Row | Structure (SMILES) | lowest phenotypically active concentration [1] [µM] | lowest phenotypically active concentration [2] [µM] | lowest phenotypically active concentration [3] [µM] | phenotypically active [4] | phenotypically active [5] | phenotypically active [6] | phenotypically active [7] | phenotypically active [8] | phenotypically active [9] | phenotypically active [10] | phenotypically active [11] | phenotypically active [12] | phenotypically active [13] | phenotypically active [14] | phenotypically active [15] | phenotypically active [16] | phenotypically active [17] | phenotypically active [18] | lowest phenotypically active concentration [19] [µM] | lowest phenotypically active concentration [20] [µM]
1 | O=C(Nc1nc2cc(C(F)(F)F)cc(NC3CC3)n2n1)c1cccnc1 | 3 | 3 | 9 | 1 (active) | 0 (inactive) | 1 (active) | 0 (inactive) | 1 (active) | 0 (inactive) | 1 (active) | 0 (inactive) | 1 (active) | 1 (active) | 1 (active) | 1 (active) | 0 (inactive) | 1 (active) | 0 (inactive) | – | –
2 | CN1CCN(c2ccc(-c3cccc(CN4CCOCC4)c3)cc2NC(=O)c2c[nH]c(=O)cc2C(F)(F)F)CC1 | 9 | 9 | 9 | 1 (active) | 0 (inactive) | 1 (active) | 0 (inactive) | 1 (active) | 0 (inactive) | 0 (inactive) | 1 (active) | 1 (active) | 1 (active) | 0 (inactive) | 1 (active) | 1 (active) | 1 (active) | 1 (active) | 9 | –
3 | Cc1ccc(S(=O)(=O)n2c(N)nc3ccccc32)cc1 | 9 | – | – | 1 (active) | 0 (inactive) | 0 (inactive) | 0 (inactive) | 0 (inactive) | 1 (active) | 0 (inactive) | 0 (inactive) | 0 (inactive) | 0 (inactive) | 0 (inactive) | 0 (inactive) | 0 (inactive) | 0 (inactive) | 0 (inactive) | – | 9
4 | CC(C)c1c(C(=O)Nc2ccccc2)c(-c2ccccc2)c(-c2ccc(F)cc2)n1CC[C@@H](O)C[C@@H](O)CC(=O)O [atorvastatin] | 3 | – | 3 | 1 (active) | 0 (inactive) | 0 (inactive) | 0 (inactive) | 0 (inactive) | 1 (active) | 1 (active) | 1 (active) | 1 (active) | 1 (active) | 1 (active) | 1 (active) | 1 (active) | 1 (active) | 1 (active) | 3 | 3
5 | CC[C@H](CO)Nc1nc(Nc2cccc(-c3ccccn3)c2)c2ncn(C(C)C)c2n1 [(R)-DRF053 dihydrochloride] | 9 | 9 | 9 | 1 (active) | 0 (inactive) | 1 (active) | 0 (inactive) | 0 (inactive) | 1 (active) | 0 (inactive) | 1 (active) | 1 (active) | 1 (active) | 0 (inactive) | 1 (active) | 0 (inactive) | 0 (inactive) | 1 (active) | – | 9
6 | CNCC[C@H](Oc1cccc2ccccc12)c1cccs1 [duloxetine] | 9 | – | – | 1 (active) | 0 (inactive) | 0 (inactive) | 0 (inactive) | 1 (active) | 0 (inactive) | 0 (inactive) | 0 (inactive) | 0 (inactive) | 0 (inactive) | 0 (inactive) | 0 (inactive) | 0 (inactive) | 0 (inactive) | 0 (inactive) | – | –
7 | CCC(C)(C)C(=O)O[C@H]1C[C@@H](C)C=C2C=C[C@H](C)[C@H](CC[C@@H]3C[C@@H](O)CC(=O)O3)[C@H]21 [Simvastatin] | 3 | – | 1 | 1 (active) | 0 (inactive) | 0 (inactive) | 1 (active) | 0 (inactive) | 1 (active) | 1 (active) | 1 (active) | 1 (active) | 1 (active) | 1 (active) | 1 (active) | 1 (active) | 1 (active) | 1 (active) | 1 | 1
8 | N#Cc1ccc2ncnc(NCCc3ccccc3)c2c1 [Senexin A] | 3 | 3 | 3 | 1 (active) | 0 (inactive) | 1 (active) | 0 (inactive) | 0 (inactive) | 0 (inactive) | 1 (active) | 0 (inactive) | 0 (inactive) | 0 (inactive) | 1 (active) | 1 (active) | 0 (inactive) | 0 (inactive) | 1 (active) | – | –
9 | CNC(=O)c1cc(Oc2ccc(NC(=O)Nc3ccc(Cl)c(C(F)(F)F)c3)c(F)c2)ccn1 [regorafenib] | 9 | – | – | 1 (active) | 0 (inactive) | 0 (inactive) | 1 (active) | 0 (inactive) | 1 (active) | 1 (active) | 1 (active) | 1 (active) | 1 (active) | 0 (inactive) | 0 (inactive) | 0 (inactive) | 1 (active) | 0 (inactive) | – | 3
10 | CC(C)(C)c1ccc(C(O)CCCN2CCC(C(O)(c3ccccc3)c3ccccc3)CC2)cc1 (stereo not given) [terfenadine] | 9 | 3 | – | 1 (active) | 0 (inactive) | 1 (active) | 0 (inactive) | 0 (inactive) | 1 (active) | 0 (inactive) | 0 (inactive) | 0 (inactive) | 1 (active) | 0 (inactive) | 0 (inactive) | 1 (active) | 0 (inactive) | 1 (active) | 3 | 3
11 | CC1(CN2CCC(n3c(=O)[nH]c4ccccc43)CC2)OCc2ccccc2-n2cccc21 (stereo not given) | 9 | – | – | 1 (active) | 0 (inactive) | 0 (inactive) | 0 (inactive) | 1 (active) | 0 (inactive) | 0 (inactive) | 0 (inactive) | 0 (inactive) | 0 (inactive) | 0 (inactive) | 0 (inactive) | 1 (active) | 0 (inactive) | 0 (inactive) | 3 | –
12 | O=C1c2c(O)cccc2Cc2cccc(O)c21 [anthralin] | 9 | 9 | – | 1 (active) | 0 (inactive) | 1 (active) | 0 (inactive) | 0 (inactive) | 0 (inactive) | 0 (inactive) | 0 (inactive) | 0 (inactive) | 0 (inactive) | 1 (active) | 0 (inactive) | 1 (active) | 0 (inactive) | 1 (active) | 9 | –
13 | CCOC(=O)c1c2c3c(cccc3[nH]c1=O)C(=O)c1ccccc1-2 | 1 | 1 | – | 1 (active) | 0 (inactive) | 1 (active) | 0 (inactive) | 0 (inactive) | 0 (inactive) | 0 (inactive) | 0 (inactive) | 1 (active) | 0 (inactive) | 0 (inactive) | 0 (inactive) | 0 (inactive) | 0 (inactive) | 0 (inactive) | – | –
14 | Cn1cc(-c2cnc3ccc4ccc(CS(=O)(=O)NCc5ccccn5)cc4c(=O)c3c2)cn1 | 9 | – | 3 | 1 (active) | 0 (inactive) | 0 (inactive) | 0 (inactive) | 1 (active) | 0 (inactive) | 0 (inactive) | 0 (inactive) | 0 (inactive) | 0 (inactive) | 0 (inactive) | 1 (active) | 0 (inactive) | 0 (inactive) | 0 (inactive) | – | –
15 | O=C(/C=C/c1ccc2ccccc2n1)c1ccncc1 | 9 | – | – | 1 (active) | 0 (inactive) | 0 (inactive) | 0 (inactive) | 1 (active) | 1 (active) | 0 (inactive) | 1 (active) | 0 (inactive) | 1 (active) | 1 (active) | 0 (inactive) | 1 (active) | 1 (active) | 1 (active) | 9 | 3
16 | COc1cc(OC)c2c(=O)[nH]c(-c3cc(C)c(OCCO)c(C)c3)nc2c1 [apabetalone] | 9 | 9 | – | 1 (active) | 0 (inactive) | 1 (active) | 0 (inactive) | 0 (inactive) | 1 (active) | 1 (active) | 1 (active) | 0 (inactive) | 0 (inactive) | 0 (inactive) | 0 (inactive) | 0 (inactive) | 1 (active) | 1 (active) | – | 9
17 | COc1cc2nccc(Oc3ccc(NC(=O)C4(C(=O)Nc5ccc(F)cc5)CC4)cc3)c2cc1OC | 3 | 3 | – | 1 (active) | 0 (inactive) | 1 (active) | 0 (inactive) | 1 (active) | 0 (inactive) | 0 (inactive) | 0 (inactive) | 0 (inactive) | 0 (inactive) | 1 (active) | 0 (inactive) | 0 (inactive) | 0 (inactive) | 0 (inactive) | – | –
18 | O=C(Nc1ccncc1)c1cc([N+](=O)[O-])ccc1Cl | 3 | – | 9 | 1 (active) | 0 (inactive) | 0 (inactive) | 1 (active) | 1 (active) | 1 (active) | 1 (active) | 1 (active) | 1 (active) | 1 (active) | 0 (inactive) | 1 (active) | 1 (active) | 0 (inactive) | 1 (active) | 9 | 9
19 | COc1ccc(CCc2nc3cc(-c4c(C)noc4C)ccc3n2C[C@H](C)N2CCOCC2)cc1Cl | 3 | – | – | 1 (active) | 0 (inactive) | 0 (inactive) | 0 (inactive) | 0 (inactive) | 1 (active) | 1 (active) | 1 (active) | 1 (active) | 1 (active) | 1 (active) | 0 (inactive) | 1 (active) | 0 (inactive) | 1 (active) | 9 | 3
20 | CCC(=O)N1CCOc2c(cc(-c3ccc(OC)c(OC)c3)cc2OC[C@H]2CCCN(C)C2)C1 | 9 | – | 9 | 1 (active) | 0 (inactive) | 0 (inactive) | 0 (inactive) | 1 (active) | 1 (active) | 1 (active) | 0 (inactive) | 0 (inactive) | 1 (active) | 0 (inactive) | 1 (active) | 0 (inactive) | 0 (inactive) | 0 (inactive) | – | 9
21 | COc1ccccc1C(=O)Nc1cc2c(cc1N1CCCC1)n(C)c(=O)n2C | 9 | 9 | – | 1 (active) | 0 (inactive) | 1 (active) | 0 (inactive) | 0 (inactive) | 0 (inactive) | 0 (inactive) | 0 (inactive) | 0 (inactive) | 0 (inactive) | 1 (active) | 0 (inactive) | 1 (active) | 0 (inactive) | 0 (inactive) | 9 | –
22 | CC1CNCCN1S(=O)(=O)c1cccc2cnccc12 (stereo not given) [H-7 dihydrochloride] | 9 | 9 | 9 | 1 (active) | 0 (inactive) | 1 (active) | 0 (inactive) | 0 (inactive) | 0 (inactive) | 1 (active) | 1 (active) | 0 (inactive) | 1 (active) | 1 (active) | 1 (active) | 1 (active) | 0 (inactive) | 1 (active) | 9 | –
